# A selection follows.
# aSyn UTR act: Activators via SNCA 5'UTR binding, MLPCN | alpha-synuclein 5'UTR reporter, activators screen | activity score, % (tested at 7.5 µM), hits read low | 300,000 tested, 7.1% active; in the data active = activity score below about -60%
# The depositor's hits bear a star.
SMILES,aSyn UTR act
C=C1C(=O)O[C@H]2C[C@@H](C)[C@@H]3C=CC(=O)[C@@]3(C)C[C@H]12,-151*
COC(=O)C1=C(c2cc3ccccc3o2)C[C@@H]2CC[C@H]1N2C(=O)N1CCCCC1,66
O=C(c1cc(-c2ccccc2)on1)N1CCC2(CC1)OCCO2,-113*
C=CCN1C(=O)NC(=O)/C(=C/c2ccc(OC)c(COc3ccc(NC(C)=O)cc3)c2)C1=O,-64*
Clc1ccccc1Nc1ncnc(-n2cccc2)n1,-160*
O=c1c2ccccc2nc(/C=C/c2ccc(O)cc2)n1-c1ccc(O)cc1,-80*
C=CCN=C(SCC(=O)c1ccc(Cl)cc1)c1c(O)n(C)c(=O)n(C)c1=O,-71*
CCn1nc(-c2ccccc2)nc2c(=O)n(C)c(=O)nc1-2,-84*
C=C1C[C@@H]2[C@H](CC[C@]3(C)C(=O)CC[C@@H]23)[C@@]2(C)C=CC(=O)C=C12,-141*
Nc1ccccc1C(=O)OCc1ccc([N+](=O)[O-])cc1,-83*
Cc1nc2ccccc2c(=O)n1-c1ccc(Cl)c(Cl)c1,-138*
Cc1cc([N+](=O)[O-])c2ccccc2[n+]1[O-],127
CCCCN=C[C@]12CCC(O)CC1(O)CCC1[C@@H]2CC[C@]2(C)[C@H](C3C=CC(=O)O3)CCC12O (stereo not given in full),96
Cc1nc2ccccc2c(=O)n1-c1ccc([N+](=O)[O-])cc1,-121*
CC(=O)O[C@@]12CO[C@@H]1C[C@H](O)[C@@]1(C)C(=O)[C@H](O)C3=C(C)[C@@H](OC(=O)[C@H](O)[C@@H](NC(=O)c4ccccc4)c4ccccc4)C[C@@](O)([C@@H](OC(=O)c4ccccc4)C12)C3(C)C (stereo not given in full),114
Nc1ncnc2c1ccn2[C@@H]1O[C@H](CO)[C@@H](O)[C@H]1O,107
COc1ccc(/C=C/C2=CCN(C)CC2)cc1,-79*
CC[C@@]1(O)C(=O)OCc2c1cc1n(c2=O)Cc2cc3c(NC(=O)CN)cccc3nc2-1,71
CCn1c(C)c(C(=O)Nc2ccc(OC)cc2)c2cc(OC)ccc21,-86*
COC(=O)C(O)(c1ccc(NC(=S)NC(=O)c2ccccc2)cc1)C(F)(F)F (stereo not given),-80*
CN1C(=O)C(=Cc2ccc(OCCN(C)c3ccccn3)cc2)C(=O)N(C)C1=O,-82*
COc1cc(/C=C(/C)[N+](=O)[O-])ccc1OCc1ccccc1Cl,-134*
CC1(C)CN=C(NCc2ccccc2Cl)S1,-92*
C#CCOc1cc(C2C3=C(COC3=O)Nc3cc4c(cc32)OCO4)ccc1OC (stereo not given),78
CN1C(=O)C(=Cc2ccc(N3CCOCC3)o2)C(=O)N(C)C1=S,-65*
SMILES,aSyn UTR act
CNc1ccc2oc(C[C@H]3O[C@@]4(CC[C@H]3C)O[C@H]([C@H](C)C(=O)c3ccc[nH]3)[C@H](C)C[C@H]4C)nc2c1C(=O)O,117
Cc1ccc(/C=C2\C(=O)NC(=S)N(c3ccc(F)cc3)C2=O)s1,-116*
C[C@]12CC[C@H]3C(CCC4(O)CC(O)CC[C@]34C=O)C1=CC[C@H]2c1ccc(=O)oc1 (stereo not given in full),82
CCOC(=O)c1cc2c(cn1)[nH]c1ccccc12,-142*
NC(Cc1nc2ccccc2[nH]1)c1ccc(Cl)cc1 (stereo not given),-167*
Cc1cc(N(CCCl)CCCl)ccc1/C=N/N=C(\N)c1cnccn1,-74*
CCOC(=O)C(O)(c1ccc(NC(=O)NC2CCCCC2)cc1)C(F)(F)F (stereo not given),-83*
C=C1C(=O)O[C@@H]2C[C@@H](C)[C@@H]3C=CC(=O)[C@@]3(C)[C@@H](OC(=O)CC(=O)O[C@H]3[C@@H]4C(=C)C(=O)O[C@@H]4C[C@@H](C)[C@@H]4C=CC(=O)[C@]43C)[C@H]12,116
O=C(NC1CCCCC1)Oc1cc2oc(=O)sc2cc1Cl,-62*
CNC(=O)Oc1ccc(-c2cn3cc(C)ccc3n2)cc1,76
COc1ccc(C(=O)N/N=C/C23CC[C@@H](O)CC2(O)CC[C@@H]2[C@@H]3CCC3(C)C(C4=CC(=O)OC4)CCC23O)cc1 (stereo not given in full),89
Cc1ccc(C[n+]2c(-c3ccc(C)cc3)cc(-c3ccc(C)cc3)cc2-c2ccc(C)cc2)cc1,95
CC1(C)C[C@H]2C=C(C=O)[C@]3(C=O)C[C@]3(C)[C@H]2C1,117
Nc1c2c(nc3sc4c(c13)CCCC4)CCCCC2,-170*
CN(C)c1ccc(/C=C/C=C2/C(=O)NC(=O)N(c3ccccc3)C2=O)cc1,-96*
O=C1NC(=O)N(Cc2ccccc2)C(=O)/C1=C\C=C\c1ccco1,-222*
CN(C)c1ccc2c(c1)N=C(c1ccco1)OP2(=S)N1CCOCC1 (stereo not given),-130*
O=C1C(=O)c2ccccc2-c2ccccc21,119
Cc1ccc2nc(N3CCC(C(=O)N4CCC5(CC4)OCCO5)CC3)sc2c1,-78*
Cc1nc2cc(-c3ccccc3)nn2c(C)c1CCC(=O)N1CCC2(CC1)OCCO2,79
Cn1c(O)c(Cc2ccc(OCc3ccccc3)cc2)c(=O)n(C)c1=O,-140*
O=C(c1ccccc1)c1ccc(N=Nc2c(O)[nH]c(=O)[nH]c2=O)cc1,-74*
Cc1c(OC(=O)N(C)C)ccc2c1O/C(=C\c1ccco1)C2=O,-134*

# Compound activity: PubChem BioAssay, Broad Institute
